# Measured values published in the supplement of paper PMC10338343.
# ± gives the standard deviation.
# Columns and labels:
# [1] = test system: MILI (PIWIL2) piRISC loaded with L1MC piRNA (26 nt); test: pre-steady-state target cleavage rate (min^-1); guide: L1MC piRNA 5'p-UAACUAAAUACUAUGCAAGCUGUAGG; higher = faster piRNA-guided slicing of the target
# Procedure, shortened: (§1)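 Cleave-'n-Seq: a transcribed, DNA-blocked target RNA library (0.1 nM) was mixed with 1 nM active affinity-purified piRISC carrying one synthetic guide, with or without 500 nM GTSF1 partner protein, in HEPES–potassium acetate buffer at 33 °C for 0–8 or 0–960 min. Uncleaved targets were sequenced and normalised to depth and to weakly complementary targets. Three trials were pooled, and k3 was capped at 0.0001 min^-1. The pre-steady-state cleavage rate came from a burst-and-steady-state fit.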
# [2] = test system: EfPiwi piRISC loaded with L1MC piRNA (26 nt); test: pre-steady-state target cleavage rate (min^-1); auxiliary factor: none (no Gtsf1); guide: L1MC piRNA 5'p-UAACUAAAUACUAUGCAAGCUGUAGG; higher = faster piRNA-guided slicing of the target
# Procedure, shortened: as §1
# [3] = test system: EfPiwi piRISC loaded with L1MC piRNA (26 nt); test: pre-steady-state target cleavage rate (min^-1); auxiliary factor: 500 nM Ephydatia muelleri Gtsf1; guide: L1MC piRNA 5'p-UAACUAAAUACUAUGCAAGCUGUAGG; MIWI and MILI are mouse PIWI proteins and EfPiwi is from a freshwater sponge; tags in brackets are library labels; higher = faster piRNA-guided slicing of the target
# Procedure, shortened: as §1
# [4] = auxiliary factor: 500 nM mouse GTSF1
# [5] = auxiliary factor: none (no GTSF1)
Sequence,"pre-steady-state target cleavage rate [1, 4]","pre-steady-state target cleavage rate [1, 5]",pre-steady-state target cleavage rate [2],pre-steady-state target cleavage rate [3]
UCCUGGAUCUGCUUGCAUAGUAAUUAGUUA,0.2 ± 0.017,0.00416 ± 0.0027,0.0241 ± 0.0099,0.0152 ± 0.005
UCCUCCUACAGCUUGCAUAGGAUUUAGUUA,0.0118 ± 0.0044,,0.00638 ± 0.0035,0.0113 ± 0.0028
UCCUGGAUGAGCUUGCAUAGUAGUUUAGUUA,,,0.0124 ± 0.0079,0.00964 ± 0.0035
UCCUGGAUGAGCUUGCAUAGUAUGUAGUUA,0.162 ± 0.033,0.0043 ± 0.003,0.00616 ± 0.0049,0.0135 ± 0.0044
UCCUGGAUGUCGAACGUAUCUAUUUAGAAA [g4:g10:cont:t1A],,,< 0.0001,< 0.0001
UCCUGGAUGUCGAACGUUAGUAUCUAGUUA,,,< 0.0001,< 0.0001
UCCUGGAUGUCGUAGCAUAGUUUUUAGUUA,0.00685 ± 0.0041,,,
UCCUGGAUCAGCUUGCAUAUUAUUUAGUUA,0.0736 ± 0.0095,,0.00536 ± 0.0048,0.0367 ± 0.011
UCCUGGUUACAGCUUGCAUAGUAUUUAGUUA,0.256 ± 0.025,0.03 ± 0.0078,0.00968 ± 0.0057,0.0881 ± 0.021
UCCUGGAUGUGCAUGCAUAGUAUUUAGAUA,0.146 ± 0.032,,< 0.0001,0.00317 ± 0.0024
UCCUGGAACUCGUUGCAUAGUAUUUAGUUA,,,< 0.0001,0.00531 ± 0.0017
UCCUGGAUGUCGAACGUAUGUCUUUAGUUA,,,< 0.0001,< 0.0001
UCCUGCUACAGGUUGCAUAGUAUUUACAAA,0.0112 ± 0.0054,,< 0.0001,0.00244 ± 0.0017
UCCUGCAUGAGCUUGCAUAGUAUUUAGAAA,0.157 ± 0.028,,< 0.0001,0.00569 ± 0.0021
UCCUGCUACAGCUUGCAUAUGUAUUUAGUUA,0.0123 ± 0.0069,,< 0.0001,0.00294 ± 0.0023
UCCUGGAACAGCAUGCAUAGAAUUUAGUUA,0.0767 ± 0.018,,,
UCCUGGAUGUGCUUGCAUAUAUUUAGUUA,0.00444 ± 0.0037,,,
UCCUGGAUGUCGUAGCAUAGUAUUUAGAUA,0.0132 ± 0.0048,,,
